High-throughput results from PubChem BioAssay.
This is a sample that favours compounds with a hit; in the whole collection about 19% have one here.
Shiga inhibitor – Shiga toxin inhibition; Vero cells, Shiga toxin protein synthesis inhibition reporter; inhibition, % at 38.7 µM; 9.2% of 290,000 active; in the data active means inhibition mostly above about 28%, no sharp cut-off; inactive means mostly below about 43%
Pf growth 48h – inhibits P. falciparum growth in the first generation, 48 h | P. falciparum luciferase growth in erythrocytes, 48 h | Potency, µM (titrated, usually from 28.7 µM), most hits filed as inhibitors | 5.9% of 310,000 active | AID 504832
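Read-out is firefly luciferase luminescence from an integrated reporter in P. falciparum, so falling signal marks reduced parasite growth. Infected erythrocytes were at 2% hematocrit and 0.1% parasitemia (final) in Albumax-supplemented RPMI 1640.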
Pf growth 96h – inhibits malaria parasite growth, 96 h | 6.9% of 320,000 active | AID 504834 | P. falciparum luciferase reporter growth, 96 h | Potency, µM (doses to about 28.7 µM), actives largely listed as inhibitors
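P. falciparum expressing integrated firefly luciferase grown in erythrocytes (2% hematocrit, 0.05% parasitemia final) with compounds for 96 hours at 37 C, 5% CO2. Growth inhibition read as loss of luminescence after adding luciferase detection reagent.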
MARV entry inh – blocks Marburg virus binding to or entry into cells; Marburg virus pseudotyped entry inhibition, cell reporter; 1.8% of 300,000 active; Potency, µM (highest dose often 37.8 µM), hits mostly inhibitors; calls by dose curve; tested in HEK293 cells
CHX counter – counter-screen for Shiga toxin inhibitors: cycloheximide protein synthesis inhibition; cell reporter, cycloheximide protein synthesis inhibition counterscreen; max response, %; 12% of 300,000 active; in the data active means max response mostly above about 13%, no sharp cut-off; inactive means mostly below about 14%; further: read at 38.3 µM for the half of the compounds with a filed dose
LASV entry inh – inhibitors of Lassa virus binding or cell entry; Lassa virus pseudotype entry inhibition, cell reporter; Potency, µM (doses to about 37.9 µM), most hits filed as inhibitors; 1.2% of 300,000 active; calls by dose curve; tested in HEK293 cells; further: nearly all actives have a fitted effect of over 50% in size
Hits are given with their value; i = inactive; ? = inconclusive; nt = not tested or not shown; [ ] = another dose, or the depositor's remark. Unless noted, the call rests on the fitted dose curve; in most records, active means well fitted inhibition curve with a large enough effect; inconclusive means small, poorly fitted or top-dose-only effect, or another doubt; inactive means no such curve, though single readings can be large or run the other way.

SMILES	Shiga inhibitor	Pf growth 48h	Pf growth 96h	MARV entry inh	CHX counter	LASV entry inh
Cc1cc(C(=O)CN2C(=O)NC3(CCCc4sccc43)C2=O)c(C)n1-c1ccc(Cl)cc1 (stereo unspecified)	i	9.28µM	?	?	i	?
COc1cc(Nc2nc(-c3ccccc3)c3cc(C)ccc3n2)cc(OC)c1OC	i	?	i	?	i	?
O=C(c1cccc2ccccc12)N1CCN(Cc2ccccc2F)CC1	i	i	?	nt	i	nt
COC(=O)c1[nH]c2cc(OC)ccc2c1N	i	i	i	i	i	?
COc1ccc(Cc2nc(C(=O)Nc3ccccc3)cs2)cc1	52	nt	i	?	39	?
COc1ccc(C2=NN(CN3C(=O)C(=O)c4ccccc43)C(c3ccc(Br)cc3)C2)cc1 (stereo unspecified)	i	nt	i	?	32.1	i
O=C(CN(C(=O)CCC(=O)Nc1ccccn1)c1ccc2c(c1)OCO2)NCc1ccco1	i	i	i	i	i	i
CCn1cc(C(=O)N[C@@H](C)C(=O)NCCCN2CCOCC2)c(=O)c2cc3c(cc21)OCO3	i	i	i	?	i	i
COc1cccc(/C=N/NC(=O)NC2CCCCC2)c1O	52	?	?	nt	34	nt
Cc1c(C(=O)N2CCN(S(=O)(=O)c3ccccc3F)CC2)oc2c(Cl)cccc12	nt	10µM	12µM	nt	nt	nt
COc1ccc(-c2c(=O)n(OCc3nc4ccccc4[nH]3)c3ccccc3[n+]2[O-])cc1	i	?	i	i	29	i
O=C(c1csc2c1CCCC2)n1cccn1	nt	nt	nt	i	nt	i
COc1cccc(C(=O)NCCn2ccc3ccccc32)c1	45.3	i	i	i	24.8	?
Cc1nc2ccc(Cl)cn2c1C(=O)NN	i	i	i	i	i	?
O=C1OCCN1c1ccccc1	nt	nt	nt	?	nt	i
Cc1ccc(C2=C/C(=C/c3cccnc3)C(=O)O2)c(C)c1	i	i	i	i	11	i
O=c1[nH]c(=S)n(-c2ccccc2)c(O)c1/C=N/N1CCOCC1	i	i	i	i	i	i
O=C(Nc1nnc(-c2ccccc2)o1)Nc1ccccc1Cl	i	i	?	nt	15	nt
CCc1ccc(-n2c(=O)c3ccc(C(=O)NCCc4ccccc4)cc3n(Cc3ccccc3C#N)c2=O)cc1	nt	nt	nt	?	nt	i
COc1cc(/C=N/NC(=O)C2c3ccccc3Oc3ccccc32)ccc1O	i	?	13µM	i	i	i
CC1CC1C(=O)Nc1nc(-c2cccs2)c(-c2cccs2)s1 (stereo unspecified)	i	i	i	i	18.7	i
NC(=NCc1ccc(Cl)c(Cl)c1)NC(=O)c1nc(Cl)c(N)nc1N	nt	nt	nt	2.5µM	nt	nt
O=C(Nc1ccc2c(c1)CCCN2C(=O)c1cccs1)c1ccccc1	36	i	i	?	36	?
O=C(O)c1cccnc1SCc1cccc(Br)c1	i	1.7µM	i	nt	i	nt
CCOc1ccc(NC(=O)c2oc3ccccc3c2NC(=O)Cc2cccs2)cc1	nt	nt	nt	i	nt	i
SMILES	Shiga inhibitor	Pf growth 48h	Pf growth 96h	MARV entry inh	CHX counter	LASV entry inh
COCCNC(=O)N1[C@H]2CC[C@@H]1C(C(=O)OC)=C(c1ccc(OC)c(OC)c1)C2	nt	i	i	nt	nt	nt
O=C(Cc1ncc(C(F)(F)F)cc1Cl)NC1CC1	i	i	?	i	i	i
CCOc1cc(CN2CCN(C(=O)c3cccc4ccccc34)CC2)ccc1OC	i	8.3µM	?	nt	i	nt
CCNC(=O)NC(=O)C(C)Sc1nc2ccccc2c(=O)n1-c1cccnc1 (stereo unspecified)	i	1µM	0.93µM	i	i	i
CCOC(=O)C(Cc1ccccc1)NC(=O)CCCC(=O)c1ccccc1 (stereo unspecified)	i	i	?	nt	i	nt
Cc1cc(C)nc(/N=C(\N)Nc2cccc([N+](=O)[O-])c2)n1	i	?	10µM	i	i	i
COCc1c(C(=O)N2CCN(Cc3nc4ccccc4s3)CC2)oc2ccccc12	nt	i	i	i	nt	i
O=C(Cn1nnc(-c2ccc(Cl)cc2)n1)NC1CCN(Cc2ccccc2)CC1	i	i	?	i	i	i
CCOCCCNC(=O)CCn1ccc2cc(S(=O)(=O)N3CCCC3)ccc21	i	?	10.4µM	nt	i	nt
COc1cccc(CN2C(=O)c3ccccc3C2C(=O)NCCc2ccc(OC)c(OC)c2)c1 (stereo unspecified)	nt	nt	nt	nt	nt	i
C=CCn1c(=O)c(C(=O)NCc2ccccc2)c(O)c2ccccc21	nt	i	i	nt	i	nt
O=C(NCc1ccccc1)C1CCCN(C(=O)Nc2ccccc2)C1 (stereo unspecified)	i	i	i	?	11	i
O=C(O)C1CCCN1 (stereo unspecified)	i	nt	nt	nt	i	nt
Cc1cccc(OCCSCc2nc3ccccc3[nH]2)c1	i	?	?	?	i	?
CCOc1cccc(C(=O)Nc2nc(-c3ccc(S(=O)(=O)N4CCOCC4)cc3)cs2)c1	i	5.22µM	nt	i	i	?
COC(=O)C1=C(c2cccc(C#N)c2)C[C@@H]2CC[C@H]1N2C(=O)NCCOc1ccc(OC)cc1	nt	?	i	nt	nt	nt
O=C(N/N=C/C=C/c1ccc([N+](=O)[O-])cc1)C1COc2ccccc2O1 (stereo unspecified)	i	i	12µM	i	i	?
CCOc1ccc(C(C(=O)NCC2CCCO2)N(C(=O)c2snc(C(N)=O)c2N)c2cccc(F)c2)cc1 (stereo unspecified)	i	13µM	i	?	i	?
O=[N+]([O-])C(/C=C(/Cl)[N+](=O)[O-])=C(N1CCCCC1)N1CCCCC1	i	8.3µM	5.2µM	?	i	i
CCc1ccc(C(=O)CSc2n[nH]c(C)n2)cc1	111	i	i	i	44	i
CCN(CC)CCOCCOC(=O)C(CC)(CC)c1ccccc1 (tested in a mixture with another compound)	nt	19µM	6.75µM	nt	nt	nt
CN1N=C(C(C)(C)C)CC1=O	i	i	?	22µM	i	i
Cc1nc2ccc3nc(NC(=O)c4ccc(S(=O)(=O)N5CCOCC5)cc4)sc3c2s1	i	i	?	i	i	i
Cc1cccc(OCc2n(CC(=O)OC3CC(C)CCC3C(C)C)c3ccccc3[n+]2C)c1 (stereo unspecified)	i	2.33µM	i	2.51µM	i	?
Cc1cc2c3c(c1)C1(SCC(=O)N1c1ccc(F)cc1)C(=O)N3C(C)(C)CC2C (stereo unspecified)	i	nt	?	?	i	i
O=C(OCCNc1nc(-c2ccccc2)nc2ccccc12)c1cccnc1	i	i	i	nt	i	nt
OCCCn1c(-c2ccccc2)n[nH]c1=S	37	i	i	i	21	i
